The nature of experiment [1]: Cell Proliferation Assay against the TMD8 Cell Line (Caspase readout at 16 hrs) (AID 651712). Also: potency is read from the fitted curve at half-maximal effect. The following applies: TMD8 lymphoma cells, caspase activation luminescence; series mostly up to 46.1 µM. The method in brief: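 16 h, 37 °C, TMD8 (500 cells/well), RPMI/5% FBS no phenol red; Caspase-Glo 3/7, 15 min RT, luminescence; %act: DMSO 0, bortezomib 9.2 uM final 100.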

Experiment [2] can be described thus: qHTS assay for small molecule activators of the p53 signaling pathway (AID 651743; active = well fitted activation curve with a large enough effect in the signal ratio, not every such curve was filed as active; the % refers to the signal ratio; also: % of control where 0% means no effect). To be noted: HCT-116 p53RE-bla, beta-lactamase FRET ratio, 16 h; activation: stronger effect = higher value. The method, boiled down: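 Agonist-mode quantitative HTS in HCT-116 cells carrying a p53-response-element beta-lactamase reporter; 16 h compound treatment at 37 C, then FRET substrate loading for 2 h at room temperature and fluorescence read.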

A short description of experiment [3]: qHTS assay for small molecule activators of the nuclear factor-kappa B (NF-kB) signaling pathway (AID 651749; active = well fitted activation curve with a large enough effect in the signal ratio; the % refers to the signal ratio; also: % of control where 0% means no effect). The following applies: NF-kB-bla ME-180 cells, beta-lactamase FRET ratio, 16 h; stronger effect = higher value. The method in brief: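 Human ME-180 cervical cells with an NF-kB-bla construct; compounds added via 23 nL pin transfer, DMSO as vehicle; incubation 16 hr. Reporter activity measured by FRET disruption.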
(Quantitative high-throughput screening tests each substance at several concentrations.)

Experiment [4] can be described thus: qHTS assay for environmental chemicals that activate the Aryl hydrocarbon Receptor (AhR) signaling pathway (AID 651777). Also: nearly all actives have a fitted effect of over 15% in size. Also: potency is read from the fitted curve at half-maximal effect. As to activation: % of control where 0% means no effect. To be noted: 1A2-DRE human hepatoma cells, luciferase, 24 h; activation: stronger effect = higher value. The method in brief: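 AhR activation is scored as a rise in luciferase from a stable DRE–CYP1A2 promoter construct in human hepatoma cells. Treatment lasts 24 hr at 37 C; detection uses One-Glo after 30 min at room temperature.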

Experiment [5] can be described thus: qHTS assay for small molecule agonists of the antioxidant response element (ARE) signaling pathway (AID 651741; active = well fitted activation curve with a large enough effect in the signal ratio; the % refers to the signal ratio; also: potency is read from the fitted curve at half-maximal effect; as to activation: % of control where 0% means no effect). The following applies: HepG2 ARE-bla reporter, beta-lactamase FRET ratio, 16 h; series mostly up to 96 µM. The method in brief:
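Reporter: beta-lactamase under ARE, stably in HepG2. Exposure: 16 h, 37 C, compounds delivered in DMSO by pin tool after 5 h cell preincubation. Readout: FRET substrate fluorescence after 2 h at RT.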

A short description of experiment [6]: Cytotoxicity counterscreen for NFkB agonists and antagonists (AID 624476).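 Also: cells exposed to compound for 48 hours.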 Also: potency is read from the fitted curve at half-maximal effect. To be noted: NFkB reporter cell line viability counterscreen; series mostly up to 46.1 µM.
Experiment [7] is described as follows: qHTS Assay for Identification of Small Molecule Antagonists for NFkB Signaling Pathway. (AID 624479; calls by dose curve; also: potency is read from the fitted curve at half-maximal effect). To be noted: NFkB pathway reporter cell assay, antagonist mode; series mostly up to 38.3 µM.
The nature of experiment [8]: qHTS Assay for Identification of Small Molecule Agonists for NFkB Signaling Pathway. (AID 624478).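 Also: compounds tested together with TNF alpha at its EC50 of 10 pM; 0% is about no effect.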 To be noted: NFkB pathway reporter cell assay, agonist mode, cells co-stimulated with 10 pM TNF alpha; series mostly up to 46.1 µM. The method in brief: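 Activators were sought in reporter cells stimulated at the TNF alpha EC50 (10 pM final). Compound and cytokine were co-incubated 5 hours at 37 C before beta-lactamase substrate detection by dual-emission fluorescence.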

Experiment [9] can be described thus: Cell Proliferation Assay against the HBL1 Cell Line (AID 651646).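 Also: cells exposed to compound for 48 h before reading.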 To be noted: HBL1 DLBCL cells; at 46.1 µM (top of the series) unless noted. The method in brief:
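After a 48 h incubation of 500 HBL1 cells/well in phenol red-free RPMI plus 5% FBS, relative luciferase units from CellTiter-Glo gave percent activity against DMSO and 9.2 uM bortezomib (final) controls.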

The nature of experiment [10]: Cell Proliferation Assay against the TMD8 Cell Line (Caspase readout at 8 hrs) (AID 651713). Also: potency is read from the fitted curve at half-maximal effect. The following applies: TMD8 lymphoma cells, caspase activation luminescence; series mostly up to 46.1 µM. The method, boiled down: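 Caspase 3/7 activation in ABC DLBCL TMD8 cells is measured by luminescence after an 8 h compound exposure at 37C. Relative light units are scaled between DMSO (0%) and 9.2 uM final bortezomib (100%).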

Experiment [11] in a line: qHTS assay for small molecule disruptors of the mitochondrial membrane potential - 1 hr assay (AID 651754; calls by dose curve; also: nearly all actives have a fitted effect of over 35% in size; also: potency is read from the fitted curve at half-maximal effect). The following applies: series mostly up to 92.2 µM. The method, boiled down: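 Loss of mitochondrial potential shifts the cationic dye from red mitochondrial aggregates to green cytoplasmic monomers. Cells (HepG2) are treated with compound for 1 hr before a 30 min dye incubation at 37C.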

The nature of experiment [12]: qHTS assay for small molecule disruptors of the mitochondrial membrane potential - 5 hr assay (AID 651755; calls by dose curve; also: nearly all actives have a fitted effect of over 40% in size; also: potency is read from the fitted curve at half-maximal effect). The following applies: JC-1-type ratio dye; series mostly up to 92.2 µM. The method, boiled down:
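Seed HepG2 overnight, add compound, incubate 5 hr at 37C and 5% CO2, stain 30 min with Mito-MPS, then measure monomer (490/535 nm) and aggregate (540/590 nm) fluorescence.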

For experiment [13], the target named is Tumor necrosis factor (Homo sapiens) (UniProt P01375). Briefly: qHTS assay to identify small molecules that stimulate Tumor Necrosis Factor-alpha (TNF-alpha) secretion (AID 651757; active = well fitted curve in the direction sought with a large enough effect in the signal ratio; the % refers to the signal ratio; also: 0% is about no effect). To be noted: Human cells, HTRF 665/615 ratio; series mostly up to 92.2 µM. The method, boiled down:
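Human monocytic THP-1 cells are plated, treated with compound and held at 37 C for 17 hrs. Labeled anti-TNF-alpha antibody mixture is then added; after 3 hr at room temperature, TR-FRET signal reports secreted TNF-alpha.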

Experiment [14] is described as follows: qHTS assay to identify small molecules that stimulate interleukin-8 (IL-8) secretion (AID 651758; active = well fitted activation curve with a large enough effect in the signal ratio; the % refers to the signal ratio; also: 0% is about no effect). To be noted: HTRF ratio (665/615); series mostly up to 92.2 µM. The method, boiled down:
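Quantitative HTS in THP-1 monocytic cells at 2000 cells per well, with 16 hrs compound incubation at 37 C. IL-8 in the medium was then quantified by HTRF immunoassay, read after 1-3 hrs at room temperature.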

The structures appear in SMILES notation. “And” between values parts separate entries of the source, which are not always exact repeats. Identical values can stand only once. Results filed as inconclusive are left out. The source made the active and inactive calls. Unless noted, calls follow the shape of the dose curve; as a rule, active = well fitted curve in the direction sought with a large enough effect; inconclusive = small, poorly fitted or top-dose-only effect, or another doubt; inactive = no such curve, though single readings can be large; an effect the other way counts as inactive or inconclusive.

Sequence of Tumor necrosis factor (Homo sapiens) (P01375 whole entry, looked up): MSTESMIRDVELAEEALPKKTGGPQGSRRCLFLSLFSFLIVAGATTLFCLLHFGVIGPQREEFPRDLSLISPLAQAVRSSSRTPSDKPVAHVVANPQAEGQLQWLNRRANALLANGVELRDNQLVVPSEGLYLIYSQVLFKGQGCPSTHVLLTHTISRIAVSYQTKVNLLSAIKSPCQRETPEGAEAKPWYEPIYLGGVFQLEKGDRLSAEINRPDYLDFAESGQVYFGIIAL

For `CC1CC(C)C(=O)C(C(O)CC2CC(=O)NC(=O)C2)C1` (stereo unspecified), the Potency in experiment [1] was 1.91 µM (active).
For `Clc1cnc(Oc2ccc(Oc3ncc(Cl)cc3Cl)cc2)c(Cl)c1`, the results for the activation in experiment [2], in experiment [3] and in [4] were -0.174% (inactive), 0.531% (inactive) and 0.838% (inactive), respectively.
Take `CC(C)(C)C(O)C(Oc1ccc(Cl)cc1)n1cncn1` (stereo unspecified): the Potency entry in experiment [5] is “inactive”. Further, the results for the activation in experiment [2], in [3] and in experiment [4] were -1.72% (inactive), -0.211% (inactive) and 5.62% (inactive), respectively.
As to `Cc1cnc(Nc2ccc(F)cc2Cl)nc1-c1c[nH]c(C(=O)N[C@H](CO)c2cccc(Cl)c2)c1`, the Potency in experiment [6] is 26.4 µM (active); in [7], 16.8 µM (active).
For the compound `CC(C)[C@]12O[C@H]1[C@@H]1O[C@]13[C@]1(O[C@H]1C[C@H]1C4=C(CC[C@@]13C)C(=O)OC4)[C@@H]2O`, the Potency was 0.0332 µM (active) in [6], 0.0335 µM (active) in [7], 0.0132 µM (active) in experiment [1] and 0.132 µM (active) in [10]. The result in [8] was inactive. For the same compound, the viability, percent of control in [9] was determined as 35%.
As to `CN(C)NC(=O)CCC(=O)O`, the Potency entry in [5], in [11] and in experiment [12] was “inactive” each time. For the same compound, the activation is 0.825% (inactive) and -3.72% (inactive) in [2]; 0.502% (inactive) and -0.298% (inactive) in experiment [3]; 0.139% (inactive) and -1.5% (inactive) in experiment [4]. The result in [13] was inactive.
Take `Nc1nc(-c2nn(Cc3ccccc3F)c3ncccc23)nc(N)c1N1CCOCC1`: the viability, percent of control in [9] stood at 114%.
Regarding `CCCCC(CC)COC(=O)c1ccccc1C(=O)O` (stereo unspecified), in [5], the Potency is 54.5 µM (active).
Turning to `COc1nn(CSP(=S)(OC)OC)c(=O)s1`, in experiment [5], the Potency entry was “inactive”. Also, the activation in experiment [2] was 0.0507% (inactive); in [3], -0.901% (inactive); in [4], -1.09% (inactive).
`O=C(O)COc1ccccc1`: the Potency result in experiment [5] was “inactive”. Moreover, the activation in [2] is -8.89% (inactive); in experiment [3], -0.0582% (inactive); in experiment [4] it was 0.99% (inactive). Further, the outcome in experiment [13] and in experiment [14] was inactive.
In the case of `Cc1nc(-c2ccc(-c3ccc(C(=O)N4CCc5cc6c(cc54)C4(CCN(C)CC4)CO6)cc3)c(C)c2)no1`, the Potency result in experiment [6] was “inactive”. Besides, the result in [8] was inactive. For the same compound, the viability, percent of control in experiment [9] worked out at 1.18%.
`CC[C@H](CO)Nc1nc(NCc2ccccc2)c2ncn(C(C)C)c2n1`: in [7], the Potency was 11.9 µM (active).
On to `COc1cc2c(cc1O)CC[C@@H]1[C@@H]2CC[C@]2(C)[C@@H](O)CC[C@@H]12`, for which, in experiment [9], the viability, percent of control was 37.3%.
As for `O=[N+]([O-])c1cc([N+](=O)[O-])c2ccccc2c1`, the Potency was 5.96 µM (active) in experiment [5] and 33.5 µM (active) in experiment [11]. The activation in [2] was -0.898% (inactive); in experiment [3], -0.323% (inactive); in experiment [4] it was 11.7% (inactive). Besides, the outcome in experiment [13] was inactive.
As for `Cc1c(C(=O)Nc2cccc(C(F)(F)F)c2)cc(-c2ccccc2)n1CCCN1CCOCC1`, in experiment [6], the Potency result was “inactive”. The result in experiment [8] was inactive. The viability, percent of control in experiment [9] was found to be 18.7%.
Consider `CCCCOC(=O)c1ccccc1C(=O)OCc1ccccc1`, for which the Potency entry in experiment [5] and in experiment [12] was “inactive” in each case. For the same compound, the activation in experiment [2] is 1.28% (inactive) and 1.63% (inactive); in experiment [3] it was -1.25% (inactive) and 0.0084% (inactive); in [4] it was 12.8% (inactive) and 3.39% (inactive). For the same compound, the result in [13] and in [14] was inactive.
Consider `C[C@@]12O[C@@H](C[C@]1(O)CO)n1c3ccccc3c3c4c(c5c6ccccc6n2c5c31)CNC4=O`, for which the Potency in experiment [7] is 1.49 µM (active).
As for `C=CC(=O)NCNC(=O)C=C`, the Potency in experiment [5] was 37.6 µM (active) and 30.6 µM (active). Also, the activation was -3.11% (inactive) and -4.69% (inactive) in [2]; -0.065% (inactive) and -1.61% (inactive) in experiment [3]; 1.7% (inactive) and 2.02% (inactive) in experiment [4]. For the same compound, the outcome in experiment [13] and in experiment [14] was inactive.
As to `Nc1ccc(Cl)cc1N`, the Potency in experiment [5] is 4.22 µM (active) and 27.3 µM (active); in experiment [11], 8.41 µM (active); in [12], 13.3 µM (active); in experiment [4], 50.1 µM (active) and 39.8 µM (active). For the same compound, the activation in [2] is 1.69% (inactive) and 0.406% (inactive); in [3], 0.983% (inactive) and -0.776% (inactive).
`CC(C)(C)c1[nH]cnc1C=c1[nH]c(=O)c(=Cc2ccccc2)[nH]c1=O`: the Potency in [6] is 18.7 µM (active); in experiment [7], 16.8 µM (active); in experiment [1] it was 0.0235 µM (active); in [10], 0.059 µM (active).
Regarding `CC[C@@H](C(=O)O)C1CC[C@H](C)C([C@@H](C)[C@H](O)[C@H](C)C(=O)[C@H](CC)C2O[C@]3(C=C[C@@H](O)[C@]4(CC[C@@](C)(C5CC[C@](O)(CC)[C@H](C)O5)O4)O3)[C@H](C)C[C@@H]2C)O1` (stereo partly specified), the values for the Potency in experiment [6] and in experiment [7] were 8.33 µM (active) and 11.9 µM (active), respectively.
For `CO[C@H]1C=CC=C(C)C(=O)NC2=CC(=O)C(NCCN(C)C)=C(C[C@@H](C)C[C@H](OC)[C@@H](O)[C@@H](C)C=C(C)[C@@H]1OC(N)=O)C2=O` the same measures were 20.9 µM (active) and 0.0008 µM (active).
On to `CS(=O)(=O)c1ccc(C(=O)C2C(=O)CCCC2=O)c([N+](=O)[O-])c1`, for which the Potency in experiment [5] was 54.5 µM (active). Besides, the figures for the activation in experiment [2], in [3] and in [4] were -1.94% (inactive), -0.467% (inactive) and 3.32% (inactive), respectively.
